Results reported in the supplement of paper PMC10849652.
Of roughly 7,900 targets only a part is listed; those with a hit were picked by preference. About 0.6% of all pairs of compound and target were hits. A number with no mark means an inactive call.

What was measured:
Test in all cases: log2 fold change, soluble protein after heating vs DMSO (PISA); higher = thermal stabilisation; K562 cells, 10 uM, 30 min; active = over 0.2 and 3.5 SD of the protein, either way, in both replicates (recomputed)
[1] = compound: CC[C@@H]1C(=O)N(C)c2cnc(Nc3ccc(C(=O)NC4CCN(C)CC4)cc3OC)nc2N1C1CCCC1
Procedure, shortened: (§1)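 For each measurement, 10 μM compound was applied for 30 min to K562 cells at 2×10^6 cells/mL. Aliquots were heated for 3 min across 48°C-58°C, pooled, and extracted in PBS with 0.5% NP-40 at 4°C; the supernatant after 21,000xg for 90 min was soluble protein. This was quantified by TMTpro 16plex LC-MS/MS with channel sums equalised, and thermal stability was reported relative to control samples from duplicates, on a log2 fold-change scale.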

[2] = compound: CC[C@@H]1C(=O)N(C)c2cnc(Nc3ccc(C(=O)N[C@H]4CC[C@H](N5CCN(CC6CC6)CC5)CC4)cc3OC)nc2N1C(C)C [volasertib]
Procedure, shortened: as §1

[3] = compound: CC[C@H](C)N1C=C(C2=C(C=C(C=C21)C3=CN=C(C=C3)N4CCNCC4)C(=O)NCC5=C(C=C(NC5=O)C)C)C
Procedure, shortened: as §1

[4] = compound: CC[C@H](C)[C@@H](C(=O)N[C@@H]([C@@H](C)O)C(=O)N[C@@H](CC(C)C)C(=O)[C@]1(CO1)C)NC(=O)[C@H]([C@@H](C)CC)N(C)C(=O)C [epoxomicin]
Procedure, shortened: as §1

[5] = compound: CCn1c(C(=O)N(C2CC2)C2CC2)cc2c3c(ncn3C)c(Nc3cc(C)n(C)n3)nc21
Procedure, shortened: as §1

[6] = compound: CCn1cc(-c2ccnc3[nH]c(-c4cccc(CN(C)C)c4)cc23)c(-c2ccc(NC(=O)N(C)C)cc2)n1
Procedure, shortened: as §1

[7] = compound: CN(C)CC(=O)Nc1ccc2[nH]c(=O)c3ccccc3c2c1
Procedure, shortened: as §1

[8] = compound: CN(CCOC1=CC=C(C=C1)C[C@H]2C(=O)NC(=O)S2)C3=CC=CC=N3 (racemic) [rosiglitazone]
Procedure, shortened: as §1

[9] = compound: CN1C2=C(C3=C1C(=O)N(N=C3)CC4=CC(=CC=C4)N)SC(=C2)S(=O)C
Procedure, shortened: as §1

[10] = compound: CN1CCC(CNc2ccc3ncc(-c4cccc(OC(F)(F)F)c4)n3n2)CC1
Procedure, shortened: as §1

[11] = compound: CN1CCN(CCOc2cc(OC3CCOCC3)c3c(Nc4c(Cl)ccc5c4OCO5)ncnc3c2)CC1 [saracatinib]
Procedure, shortened: as §1

[12] = compound: CN1CCN(c2nc(C3=C(c4c[nH]c5ccccc45)C(=O)NC3=O)c3ccccc3n2)CC1 [sotrastaurin]
Procedure, shortened: as §1

[13] = compound: CN1CC[C@H](c2c(O)cc(O)c3c(=O)cc(-c4ccccc4Cl)oc23)[C@H](O)C1 [alvocidib]
Procedure, shortened: as §1

[14] = compound: CN1CCc2c(c3ccccc3n2Cc2ccc(C(=O)NO)cc2)C1 [Tubastatin A]
Procedure, shortened: as §1

[15] = compound: CNC(=O)C1=CC=CC=C1NC2=NC(=NC=C2Cl)NC3=C(C=C(C=C3)N4CCOCC4)OC
Procedure, shortened: as §1

[16] = compound: CNC(=O)c1ccc(Nc2ncc(C(F)(F)F)c(NCc3nccnc3N(C)S(C)(=O)=O)n2)cc1 [defactinib]
Procedure, shortened: as §1

[17] = compound: CNCc1ccc(-c2[nH]c3cc(F)cc4c3c2CCNC4=O)cc1 [rucaparib]
Procedure, shortened: as §1

[18] = compound: CNc1nc(-c2ccc3c(N)n[nH]c3c2)cc(N2C[C@@H](C(=O)NC3CCCCC3)CC[C@H]2C)n1
Procedure, shortened: as §1

[19] = compound: COC(=O)N[C@@H](C)CNc1nccc(-c2cn(C(C)C)nc2-c2cc(Cl)cc(NS(C)(=O)=O)c2F)n1 [encorafenib]
Procedure, shortened: as §1

[20] = compound: COC(=O)[C@H](CCSC)NC(=O)C1=C(C=C(C=C1)NC[C@H](CS)N)C2=CC=CC=C2
Procedure, shortened: as §1

Chain of UniProt Q9NQW7 (Q9NQW7 whole entry, looked up): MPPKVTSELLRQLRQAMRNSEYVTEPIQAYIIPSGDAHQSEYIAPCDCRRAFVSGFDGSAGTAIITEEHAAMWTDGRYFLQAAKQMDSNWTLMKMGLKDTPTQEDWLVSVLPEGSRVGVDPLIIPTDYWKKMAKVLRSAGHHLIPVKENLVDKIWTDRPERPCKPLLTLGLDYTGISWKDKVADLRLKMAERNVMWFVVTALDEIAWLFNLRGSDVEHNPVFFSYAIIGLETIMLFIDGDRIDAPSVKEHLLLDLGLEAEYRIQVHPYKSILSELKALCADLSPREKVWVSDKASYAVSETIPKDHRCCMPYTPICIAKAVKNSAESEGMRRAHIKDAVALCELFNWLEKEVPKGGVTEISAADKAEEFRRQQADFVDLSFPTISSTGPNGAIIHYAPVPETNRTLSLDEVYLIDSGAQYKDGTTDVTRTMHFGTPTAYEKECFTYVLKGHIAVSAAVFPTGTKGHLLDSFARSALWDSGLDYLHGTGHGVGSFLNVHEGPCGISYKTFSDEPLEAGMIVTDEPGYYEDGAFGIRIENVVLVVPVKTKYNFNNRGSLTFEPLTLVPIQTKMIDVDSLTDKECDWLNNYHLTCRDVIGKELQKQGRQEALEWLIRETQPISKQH
Chain of UniProt Q8IY95 (Q8IY95 whole entry, looked up): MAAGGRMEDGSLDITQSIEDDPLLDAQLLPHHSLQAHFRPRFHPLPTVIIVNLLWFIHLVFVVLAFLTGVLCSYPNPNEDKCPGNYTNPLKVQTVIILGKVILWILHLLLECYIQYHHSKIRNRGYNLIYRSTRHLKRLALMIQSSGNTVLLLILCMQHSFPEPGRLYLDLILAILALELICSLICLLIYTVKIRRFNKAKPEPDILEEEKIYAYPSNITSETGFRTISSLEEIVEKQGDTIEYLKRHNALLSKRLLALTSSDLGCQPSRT
Chain of UniProt Q53S58 (Q53S58 whole entry, looked up): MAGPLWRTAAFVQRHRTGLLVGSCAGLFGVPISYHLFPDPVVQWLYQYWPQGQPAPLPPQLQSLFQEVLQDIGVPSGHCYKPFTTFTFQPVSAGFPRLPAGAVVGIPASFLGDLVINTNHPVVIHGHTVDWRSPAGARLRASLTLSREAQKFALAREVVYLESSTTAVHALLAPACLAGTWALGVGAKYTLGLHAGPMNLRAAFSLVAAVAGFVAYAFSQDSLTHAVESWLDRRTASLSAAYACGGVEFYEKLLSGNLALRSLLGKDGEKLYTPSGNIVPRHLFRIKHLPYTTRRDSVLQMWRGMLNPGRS
Chain of UniProt Q6ZXV5 (Q6ZXV5 whole entry, looked up): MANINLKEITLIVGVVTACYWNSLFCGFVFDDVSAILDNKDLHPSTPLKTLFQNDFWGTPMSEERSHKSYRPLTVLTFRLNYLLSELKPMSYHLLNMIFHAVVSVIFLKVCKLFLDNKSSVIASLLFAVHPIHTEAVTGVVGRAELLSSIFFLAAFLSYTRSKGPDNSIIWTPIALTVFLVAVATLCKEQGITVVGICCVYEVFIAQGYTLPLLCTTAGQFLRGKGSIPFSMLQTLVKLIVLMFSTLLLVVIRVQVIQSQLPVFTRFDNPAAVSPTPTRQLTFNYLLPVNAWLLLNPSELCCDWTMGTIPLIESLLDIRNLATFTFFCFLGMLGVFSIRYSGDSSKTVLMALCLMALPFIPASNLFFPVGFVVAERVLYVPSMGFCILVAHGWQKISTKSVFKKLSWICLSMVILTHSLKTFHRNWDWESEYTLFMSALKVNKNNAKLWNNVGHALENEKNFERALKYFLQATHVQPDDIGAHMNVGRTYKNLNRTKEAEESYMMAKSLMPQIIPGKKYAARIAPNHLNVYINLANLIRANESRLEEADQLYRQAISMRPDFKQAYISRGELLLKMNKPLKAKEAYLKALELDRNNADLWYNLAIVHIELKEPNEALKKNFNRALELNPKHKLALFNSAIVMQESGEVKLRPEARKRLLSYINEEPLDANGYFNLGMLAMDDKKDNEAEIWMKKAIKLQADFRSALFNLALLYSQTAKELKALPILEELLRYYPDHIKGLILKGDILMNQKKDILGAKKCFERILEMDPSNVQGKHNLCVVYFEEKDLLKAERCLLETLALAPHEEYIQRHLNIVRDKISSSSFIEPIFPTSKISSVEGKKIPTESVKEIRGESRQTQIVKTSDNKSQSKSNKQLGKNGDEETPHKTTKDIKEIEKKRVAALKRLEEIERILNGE
Chain of UniProt Q7L0Y3 (Q7L0Y3 whole entry, looked up): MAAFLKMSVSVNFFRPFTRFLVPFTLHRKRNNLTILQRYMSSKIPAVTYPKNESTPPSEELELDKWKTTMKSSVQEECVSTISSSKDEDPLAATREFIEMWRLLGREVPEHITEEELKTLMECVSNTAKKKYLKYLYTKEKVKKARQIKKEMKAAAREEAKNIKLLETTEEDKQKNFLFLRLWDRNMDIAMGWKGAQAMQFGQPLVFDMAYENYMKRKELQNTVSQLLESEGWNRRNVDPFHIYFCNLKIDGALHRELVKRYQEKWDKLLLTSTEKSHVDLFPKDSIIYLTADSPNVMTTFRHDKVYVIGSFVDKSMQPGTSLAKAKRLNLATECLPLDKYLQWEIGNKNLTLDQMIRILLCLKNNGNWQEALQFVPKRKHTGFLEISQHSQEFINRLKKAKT
Chain of UniProt Q96K49 (Q96K49 whole entry, looked up): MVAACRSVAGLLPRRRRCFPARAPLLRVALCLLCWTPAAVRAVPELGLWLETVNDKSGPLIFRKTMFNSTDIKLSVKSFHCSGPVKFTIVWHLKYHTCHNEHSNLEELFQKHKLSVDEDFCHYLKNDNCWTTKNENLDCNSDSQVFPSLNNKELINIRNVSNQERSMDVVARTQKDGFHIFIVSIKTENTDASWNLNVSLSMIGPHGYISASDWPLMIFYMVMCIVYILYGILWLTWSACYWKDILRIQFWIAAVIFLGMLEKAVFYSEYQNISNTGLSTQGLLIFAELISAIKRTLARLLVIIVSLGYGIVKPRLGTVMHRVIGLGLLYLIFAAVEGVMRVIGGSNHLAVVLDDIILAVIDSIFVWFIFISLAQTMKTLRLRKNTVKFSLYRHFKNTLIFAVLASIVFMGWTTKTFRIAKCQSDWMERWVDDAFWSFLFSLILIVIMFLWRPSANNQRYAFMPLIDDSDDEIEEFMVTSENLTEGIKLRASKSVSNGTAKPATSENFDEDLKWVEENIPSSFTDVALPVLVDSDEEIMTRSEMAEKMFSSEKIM
Chain of UniProt Q9UEU0 (Q9UEU0 whole entry, looked up): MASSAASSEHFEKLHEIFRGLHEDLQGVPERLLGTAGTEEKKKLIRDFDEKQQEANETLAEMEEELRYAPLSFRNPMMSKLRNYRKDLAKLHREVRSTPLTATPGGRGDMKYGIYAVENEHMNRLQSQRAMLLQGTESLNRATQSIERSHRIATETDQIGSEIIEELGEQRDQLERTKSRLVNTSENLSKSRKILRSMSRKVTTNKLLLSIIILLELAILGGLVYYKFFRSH
Chain of UniProt Q7Z392 (Q7Z392 whole entry, looked up): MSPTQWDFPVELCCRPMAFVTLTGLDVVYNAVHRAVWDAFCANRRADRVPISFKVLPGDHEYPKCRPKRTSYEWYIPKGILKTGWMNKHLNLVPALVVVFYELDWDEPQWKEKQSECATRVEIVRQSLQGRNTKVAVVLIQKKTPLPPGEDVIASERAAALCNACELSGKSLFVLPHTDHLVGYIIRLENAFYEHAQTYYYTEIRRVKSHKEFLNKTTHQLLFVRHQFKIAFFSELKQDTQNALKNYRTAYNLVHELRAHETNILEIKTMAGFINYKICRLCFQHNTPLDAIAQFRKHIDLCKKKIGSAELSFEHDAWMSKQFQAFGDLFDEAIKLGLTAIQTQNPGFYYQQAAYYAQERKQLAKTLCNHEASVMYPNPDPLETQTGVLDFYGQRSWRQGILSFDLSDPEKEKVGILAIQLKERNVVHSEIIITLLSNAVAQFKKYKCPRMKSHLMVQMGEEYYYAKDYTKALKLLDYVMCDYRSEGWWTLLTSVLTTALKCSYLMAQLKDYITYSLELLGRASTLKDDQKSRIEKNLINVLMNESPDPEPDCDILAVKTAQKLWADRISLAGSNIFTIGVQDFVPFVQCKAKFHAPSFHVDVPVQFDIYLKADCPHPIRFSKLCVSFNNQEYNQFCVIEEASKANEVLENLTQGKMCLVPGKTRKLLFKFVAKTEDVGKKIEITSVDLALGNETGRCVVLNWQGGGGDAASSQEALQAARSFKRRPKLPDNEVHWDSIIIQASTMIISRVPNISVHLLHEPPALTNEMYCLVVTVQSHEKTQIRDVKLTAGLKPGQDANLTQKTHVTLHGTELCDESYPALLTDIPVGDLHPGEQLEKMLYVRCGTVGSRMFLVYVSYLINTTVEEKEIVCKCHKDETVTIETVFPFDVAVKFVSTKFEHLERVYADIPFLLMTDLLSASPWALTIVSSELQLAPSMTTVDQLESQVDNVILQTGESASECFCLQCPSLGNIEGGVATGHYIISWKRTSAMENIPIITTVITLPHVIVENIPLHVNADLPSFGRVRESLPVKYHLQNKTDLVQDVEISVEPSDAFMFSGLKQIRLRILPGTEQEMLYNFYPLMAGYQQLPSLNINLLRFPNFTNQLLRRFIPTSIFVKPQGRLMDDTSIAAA

Target | log2 fold change [1] | log2 fold change [2] | log2 fold change [3] | log2 fold change [4] | log2 fold change [5] | log2 fold change [6] | log2 fold change [7] | log2 fold change [8] | log2 fold change [9] | log2 fold change [10] | log2 fold change [11] | log2 fold change [12] | log2 fold change [13] | log2 fold change [14] | log2 fold change [15] | log2 fold change [16] | log2 fold change [17] | log2 fold change [18] | log2 fold change [19] | log2 fold change [20]
TMEM177 (UniProt Q53S58) | -0.092 | 0.051 | 0.047 | -0.052 | 0.002 | 0.048 | 0.219 | 0.035 | -0.103 | -0.075 | 0.078 | 0.014 | 0.031 | 0.08 | 0.005 | -0.046 | 0.009 | -0.003 | -0.02 | 0.024
XPNPEP1 isoform 3 (UniProt Q9NQW7) | 0.027 | 0.049 | 0.018 | -0.024 | 0 | -0.043 | 0.051 | 0.028 | -0.064 | -0.076 | 0.002 | -0.005 | -0.076 | -0.125 | -0.027 | -0.07 | -0.033 | -0.012 | -0.008 | 0.352 (active)
TMEM87B (UniProt Q96K49) | -0.088 | -0.148 | 0.092 | 0.018 | 0.002 | -0.103 | -0.016 | 0 | -0.143 | -0.436 (active) | -0.072 | 0.013 | -0.046 | -0.099 | -0.019 | 0.044 | -0.016 | -0.123 | 0.03 | 0.149
TMTC3 (UniProt Q6ZXV5) | -0.074 | -0.118 | 0.023 | 0.001 | 0.001 | 0.038 | -0.045 | 0.03 | -0.014 | -0.034 | -0.03 | 0.028 | 0.009 | 0.009 | 0.012 | 0.009 | 0.022 | 0.006 | 0.028 | -0.019
TRAPPC11 (UniProt Q7Z392) | -0.045 | -0.275 (active) | 0.015 | 0.016 | -0.049 | -0.032 | 0.032 | -0.027 | 0.004 | -0.127 | -0.043 | -0.041 | -0.085 | 0 | -0.028 | -0.075 | 0.051 | -0.027 | 0.035 | -0.031
TRMT10C (UniProt Q7L0Y3) | -0.161 | -0.416 (active) | 0.07 | 0.046 | -0.064 | -0.057 | 0.018 | 0.021 | 0.008 | 0.003 | -0.129 | -0.013 | -0.126 | -0.064 | -0.024 | -0.055 | -0.011 | 0.042 | 0.041 | -0.056
VTI1B (UniProt Q9UEU0) | -0.028 | -0.066 | -0.037 | -0.057 | 0.036 | -0.018 | -0.009 | 0.006 | 0.018 | -0.331 (active) | 0.041 | 0.07 | 0.055 | -0.046 | -0.008 | 0.005 | 0.004 | -0.091 | 0 | 0.046
TMEM192 (UniProt Q8IY95) | -0.139 | -0.061 | -0.025 | -0.04 | 0.074 | 0.046 | -0.024 | 0.008 | 0.025 | -0.408 (active) | 0.092 | -0.028 | 0.001 | 0.035 | 0.015 | -0.016 | -0.01 | -0.033 | -0.02 | 0.036
